# According to PubChem BioAssay (Tox21):
# Values without a mark were called inactive. Results filed as inconclusive are left out. Where a call stands in place of a potency, no number is given. Activity calls are given as the source filed them. Unless noted, the call rests on the fitted dose curve; in most records, active means well fitted curve in the direction sought with a large enough effect in the repeat runs; inconclusive means weak or mixed curves; inactive means no such curve, though single readings can be large; an effect the other way counts as inactive or inconclusive.
# Assays:
# [1] = qHTS assay to test for compound auto fluorescence at 535 nm (green) in HEK293 cells (AID 720680)
# [2] = qHTS assay to test for compound auto fluorescence at 460 nm (blue) in HEK293 cell free culture (AID 720681)
# Method in brief: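 Blue fluorescence (Ex 405/Em 460 nm, triamterene-equivalent) was read immediately after pin transfer of compound or DMSO into medium (DMEM, 10% FBS) without cells.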
# [3] = qHTS assay to test for compound auto fluorescence at 535 nm (green) in HEK293 cell free culture (AID 720682)
# Method in brief: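 Measurement is a direct plate read of green fluorescence (485 nm in, 535 nm out) after compound addition to serum-supplemented DMEM lacking cells, with fluorescein used to express intensities.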
# [4] = qHTS assay to test for compound auto fluorescence at 590 nm (red) in HEK293 cell free culture (AID 720683)
# Method in brief: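 Red-channel autofluorescence of compounds in culture medium (DMEM, 10% FBS), no cells, measured at 540/590 nm. Rose Bengal sodium is the reference fluorophore for equivalence.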
# [5] = qHTS assay to test for compound auto fluorescence at 590 nm (red) in HepG2 cell free culture (AID 720684)
# Method in brief: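 Steps: dispense MEM/10% FBS medium, no cells; pin compound or DMSO vehicle; read red channel, Ex/Em 540/590 nm. Output given as Rose Bengal sodium equivalents.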
# [6] = qHTS assay to test for compound auto fluorescence at 460 nm (blue) in HepG2 cell free culture (AID 720685)
# Method in brief: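 Compound (23 nL) or DMSO pinned into cell-free MEM with 10% FBS; blue fluorescence read at 405/460 nm excitation/emission, expressed as auto-fluorescence equivalency to triamterene.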
# [7] = qHTS assay to test for compound auto fluorescence at 535 nm (green) in HepG2 cell free culture (AID 720686)
# [8] = qHTS assay to test for compound auto fluorescence at 460 nm (blue) in HepG2 cells (AID 720687)
# Method in brief: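 Blue-channel autofluorescence (Ex/Em 405/460 nm, triamterene-equivalent) was measured after 1 hr compound exposure at 37 C, 5% CO2. Cells were HepG2, plated overnight at 37 C in MEM plus 10% FBS.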
# [9] = target: Glucocorticoid receptor (Homo sapiens) (UniProt P04150); experiment: qHTS assay to identify small molecule agonists of the glucocorticoid receptor (GR) signaling pathway (AID 720691; active means well fitted activation curve with a large enough effect in the signal ratio in the repeat runs, not every such curve was filed as active; the % refers to the signal ratio)
# Method in brief: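 qHTS in GR-bla HeLa cells: 4 h settling at 37 C/5% CO2, 18 h compound incubation at 37 C, 2 h LiveBLAzer B/G FRET substrate at room temperature, fluorescence intensity measured.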
# [10] = qHTS assay to identify small molecule antagonists of the glucocorticoid receptor (GR) signaling pathway - cell viability counter screen (AID 720693); further: nearly all actives have a fitted effect of over 55% in size
# [11] = qHTS assay for identifying genotoxic compounds that show differential cytotoxicity against isogenic chicken DT40 cell lines with known DNA damage response pathways - wild type cell line (AID 743012); further: nearly all actives have a fitted effect of over 60% in size; further: potency means the concentration at half of the fitted maximal effect
# Method in brief: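 First, wild type DT40 cells were plated at 300 per well and equilibrated about 0.5 h at 37 C/5% CO2. Next, compounds in DMSO were added and exposure lasted 40 h. Finally, CellTiter-Glo was added for 30 min at room temperature and luminescence recorded.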
# [12] = qHTS assay for identifying genotoxic compounds that show differential cytotoxicity against isogenic chicken DT40 cell lines with known DNA damage response pathways - Rev3 mutant cell line (AID 743014); further: nearly all actives have a fitted effect of over 55% in size; further: potency means the concentration at half of the fitted maximal effect
# [13] = qHTS assay for identifying genotoxic compounds that show differential cytotoxicity against isogenic chicken DT40 cell lines with known DNA damage response pathways - Rad54/Ku70 mutant cell line (AID 743015); further: nearly all actives have a fitted effect of over 60% in size; further: potency means the concentration at half of the fitted maximal effect
# [14] = qHTS assay to identify small molecule antagonists of the androgen receptor (AR) signaling pathway - cell viability counter screen (AID 743033; further: nearly all actives have a fitted effect of over 45% in size)
# [15] = qHTS assay to identify small molecule antagonists of the androgen receptor (AR) signaling pathway using the MDA cell line - cell viability counter screen (AID 743041; further: nearly all actives have a fitted effect of over 45% in size)
# Method in brief: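 Cells were plated at 3,000 per well and left 5 h. Compounds in DMSO were then pinned in, followed by R1881. After 16 h at 37C, CellTiter-Fluor fluorescence gave viability.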
# [16] = target: Glucocorticoid receptor (Homo sapiens) (UniProt P04150); experiment: qHTS assay to identify small molecule antagonists of the glucocorticoid receptor (GR) signaling pathway (AID 720692; active means well fitted inhibition curve with a large enough effect in the signal ratio in the repeat runs, not every such curve was filed as active; the % refers to the signal ratio)
# Method in brief: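 Inhibition of glucocorticoid signalling is measured in HeLa cells with a GRE-controlled beta-lactamase reporter; cells are co-treated with compound and 5 nM dexamethasone (final) for 18 h before FRET substrate readout.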
# [17] = target: Androgen receptor (Homo sapiens) (UniProt P10275); experiment: qHTS assay to identify small molecule agonists of the androgen receptor (AR) signaling pathway (AID 743036; active means well fitted activation curve with a large enough effect in the signal ratio in the repeat runs, with a control signal flat, not every such curve was filed as active; the % refers to the signal ratio)
# Method in brief: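 Beta-lactamase under UAS control, stably integrated in HEK293 GripTite cells, reports receptor activation. After 16 h compound treatment, cells received FRET substrate for 2 h at room temperature before fluorescence reading.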
# [18] = target: Androgen receptor (Homo sapiens) (UniProt P10275); experiment: qHTS assay to identify small molecule agonists of the androgen receptor (AR) signaling pathway using the MDA cell line (AID 743040; further: nearly all actives have a fitted effect of over 20% in size)
# Method in brief: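 Cells plated, 5 h at 37C/0% CO2; compound or DMSO pinned; 16 h at 37C; ONE-Glo added; luminescence measured after 30 min at room temperature. Reporter line: MDA-kb2 with MMTV-luciferase responsive to AR and GR.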
# [19] = target: Androgen receptor (Homo sapiens) (UniProt P10275); experiment: qHTS assay to identify small molecule antagonists of the androgen receptor (AR) signaling pathway using the MDA cell line (AID 743042; further: nearly all actives have a fitted effect of over 55% in size)
# Method in brief: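 Antagonist mode: compounds plus R1881 agonist added to MDA-kb2 AR-luc cells, incubated 16 h at 37C. Luciferase reporter luminescence quantified, with multiplexed CellTiter-Fluor readout for cell viability.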
# [20] = target: Androgen receptor (Homo sapiens) (UniProt P10275); experiment: qHTS assay to identify small molecule antagonists of the androgen receptor (AR) signaling pathway (AID 743035; active means well fitted inhibition curve with a large enough effect in the signal ratio in the repeat runs, not every such curve was filed as active; the % refers to the signal ratio)
# Method in brief: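 Beta-lactamase FRET read (2 h RT incubation with LiveBLAzer B/G) following 16 h of compound plus R1881 treatment of AR-UAS-bla HEK293 cells, which had been pre-incubated 4 h at 37C.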
# Sequence of Androgen receptor (Homo sapiens) (P10275 whole entry, looked up): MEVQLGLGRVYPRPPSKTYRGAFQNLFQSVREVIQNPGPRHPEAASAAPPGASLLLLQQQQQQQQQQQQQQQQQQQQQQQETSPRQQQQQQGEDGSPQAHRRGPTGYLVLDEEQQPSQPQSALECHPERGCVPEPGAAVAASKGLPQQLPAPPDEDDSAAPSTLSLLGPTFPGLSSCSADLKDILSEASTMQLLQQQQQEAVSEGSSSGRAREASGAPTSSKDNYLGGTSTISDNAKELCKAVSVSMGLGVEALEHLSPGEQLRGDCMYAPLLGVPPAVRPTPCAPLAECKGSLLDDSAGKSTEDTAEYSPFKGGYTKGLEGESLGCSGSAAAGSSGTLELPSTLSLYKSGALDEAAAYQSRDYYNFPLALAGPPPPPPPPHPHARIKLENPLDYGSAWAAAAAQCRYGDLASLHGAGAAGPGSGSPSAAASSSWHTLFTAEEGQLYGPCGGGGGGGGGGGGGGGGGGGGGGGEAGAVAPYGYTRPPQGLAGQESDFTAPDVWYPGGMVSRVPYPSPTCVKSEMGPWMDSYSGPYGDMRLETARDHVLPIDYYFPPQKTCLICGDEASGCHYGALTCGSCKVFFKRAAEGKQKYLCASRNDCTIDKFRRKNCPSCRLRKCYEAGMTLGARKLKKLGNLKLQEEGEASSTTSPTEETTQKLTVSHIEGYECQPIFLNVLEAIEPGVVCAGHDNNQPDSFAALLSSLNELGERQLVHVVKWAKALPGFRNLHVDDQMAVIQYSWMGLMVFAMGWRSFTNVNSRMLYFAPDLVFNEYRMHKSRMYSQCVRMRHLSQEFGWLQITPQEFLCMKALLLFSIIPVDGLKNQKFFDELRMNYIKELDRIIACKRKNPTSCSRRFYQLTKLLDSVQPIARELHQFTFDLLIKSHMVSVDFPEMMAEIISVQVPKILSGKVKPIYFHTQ
# Sequence of Glucocorticoid receptor (Homo sapiens) (P04150 whole entry, looked up): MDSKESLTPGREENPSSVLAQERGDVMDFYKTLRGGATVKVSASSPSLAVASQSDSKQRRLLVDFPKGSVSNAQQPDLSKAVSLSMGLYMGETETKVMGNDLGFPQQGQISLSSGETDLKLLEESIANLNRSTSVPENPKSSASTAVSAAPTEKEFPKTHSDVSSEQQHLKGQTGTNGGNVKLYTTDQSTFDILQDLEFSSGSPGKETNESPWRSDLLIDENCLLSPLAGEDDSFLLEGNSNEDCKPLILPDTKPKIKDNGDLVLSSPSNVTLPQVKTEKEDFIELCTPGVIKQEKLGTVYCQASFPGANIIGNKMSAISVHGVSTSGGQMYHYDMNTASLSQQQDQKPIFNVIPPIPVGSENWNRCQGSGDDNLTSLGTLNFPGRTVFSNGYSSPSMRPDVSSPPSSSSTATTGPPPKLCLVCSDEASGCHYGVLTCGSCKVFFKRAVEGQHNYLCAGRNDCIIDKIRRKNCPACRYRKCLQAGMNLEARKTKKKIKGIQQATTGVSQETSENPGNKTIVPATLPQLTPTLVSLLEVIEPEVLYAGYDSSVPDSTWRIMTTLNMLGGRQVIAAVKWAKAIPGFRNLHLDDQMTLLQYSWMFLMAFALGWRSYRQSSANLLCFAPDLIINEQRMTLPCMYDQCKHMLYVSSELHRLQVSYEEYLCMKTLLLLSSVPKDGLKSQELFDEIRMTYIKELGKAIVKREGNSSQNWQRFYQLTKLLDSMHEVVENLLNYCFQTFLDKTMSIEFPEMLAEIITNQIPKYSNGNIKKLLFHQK
Compound,outcome [1],Potency [2],outcome [3],outcome [4],outcome [5],outcome [6],outcome [7],outcome [8],Potency [9],Potency [10],Potency [11],Potency [12],Potency [13],Potency [14],Potency [15],Potency [16],outcome [17],outcome [18],Potency [19],Potency [20]
CCCCCCCCCC(C)C=O (stereo unspecified),inactive,inactive,inactive,inactive,inactive,inactive,inactive,inactive,inactive,inactive,inactive,inactive,inactive,inactive,inactive,,,,,
O=[N+]([O-])c1ccccc1CCO,inactive,inactive,inactive,inactive,inactive,inactive,inactive,inactive,inactive,inactive,inactive,inactive,inactive,inactive,,,,,,
CCCCCCCCCCCCN1CCOCC1,inactive,inactive,inactive,inactive,inactive,inactive,inactive,inactive,inactive,inactive,27.3 µM (active),8.63 µM (active),19.3 µM (active),inactive,,,,,,
CC/C=C\CCO,inactive,inactive,inactive,inactive,inactive,inactive,inactive,inactive,inactive,inactive,,inactive,inactive,inactive,inactive,inactive,,,,
CCCN(C1CCN(C(=O)C2CCNCC2)CC1)[C@@H]1CCc2ccc(OC)cc2C1,inactive,inactive,inactive,inactive,inactive,inactive,inactive,inactive,inactive,inactive,15.4 µM (active),15.4 µM (active),19.3 µM (active),inactive,,inactive,inactive,inactive,inactive,
CCCCCO,inactive,inactive,inactive,inactive,inactive,inactive,inactive,inactive,inactive,inactive,inactive,inactive,inactive,inactive,inactive,,,,,
Clc1cc(Cl)c2c(c1)N=C1CCCCCN1C2,inactive,inactive,inactive,inactive,inactive,inactive,inactive,inactive,inactive,inactive,,8.41 µM (active),13.3 µM (active),inactive,inactive,inactive,,,,
CCCCCCCCOCCCN,inactive,inactive,inactive,inactive,inactive,inactive,inactive,inactive,inactive,inactive,4.33 µM (active),6.86 µM (active),6.86 µM (active),inactive,inactive,,,inactive,inactive,inactive
COc1ccc(C(=O)Nc2ccccc2)cc1[N+](=O)[O-],inactive,inactive,inactive,inactive,inactive,inactive,inactive,inactive,inactive,inactive,,,,inactive,inactive,inactive,,,,
O=C1c2ccccc2C(=O)C1c1ccc2ccccc2n1,inactive,inactive,inactive,inactive,inactive,inactive,inactive,inactive,inactive,inactive,,inactive,1.91 µM (active),inactive,,inactive,,,,
Cc1c(Cl)cccc1[N+](=O)[O-],inactive,inactive,inactive,inactive,inactive,inactive,inactive,inactive,inactive,inactive,inactive,inactive,inactive,inactive,inactive,inactive,,,,
O=C(O)c1ccc2cc(O)ccc2c1,inactive,inactive,inactive,inactive,inactive,inactive,inactive,inactive,inactive,inactive,inactive,inactive,inactive,inactive,inactive,,,,,
Cc1ccc(NC=O)c(C)c1,inactive,inactive,inactive,inactive,inactive,inactive,inactive,inactive,inactive,inactive,inactive,inactive,inactive,inactive,inactive,inactive,,,,
COc1cc(C)c(Cc2cnc(N)nc2N)cc1OC,inactive,inactive,inactive,inactive,inactive,inactive,inactive,inactive,inactive,inactive,,,26.6 µM (active),inactive,inactive,inactive,,,,
CCC(C)C1N=C(C)C(C)S1 (stereo unspecified),inactive,inactive,inactive,inactive,inactive,inactive,inactive,inactive,inactive,inactive,,inactive,,inactive,inactive,inactive,,,,
CCc1ccc(C(=O)C(C)CN2CCCCC2)cc1 (stereo unspecified),inactive,inactive,inactive,inactive,inactive,inactive,inactive,inactive,inactive,inactive,,11.9 µM (active),16.8 µM (active),inactive,,inactive,,,,
COC(=O)C(C)(C)C,inactive,inactive,inactive,inactive,inactive,inactive,inactive,inactive,inactive,inactive,inactive,inactive,inactive,inactive,inactive,inactive,,,,
